Results filed as inconclusive are left out. Unmarked numbers belong to inactive results. Calls follow the shape of the dose curve; as a rule, active = well fitted inhibition curve with a large enough effect; inconclusive = small, poorly fitted or top-dose-only effect; inactive = flat fitted curve, though single readings scatter.
These compounds were tested against Calcium and integrin-binding protein 1 (Homo sapiens) (UniProt Q99828) (assay: Primary qHTS for Identification of Calcium Integrin Binding Protein 1 (CIB1) Competitor (AID 1508620;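 also: GST tagged CIB1 binding a fluorescein labelled alphaIIb integrin peptide tracer; top concentration of the series differs between compounds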)). Conditions: CIB1-GST / FITC-alphaIIb peptide fluorescence polarization; series mostly up to 114 µM; activity change, negative = inhibition: at the top concentration.
Calcium and integrin-binding protein 1 (Homo sapiens), sequence (Q99828 whole entry, looked up): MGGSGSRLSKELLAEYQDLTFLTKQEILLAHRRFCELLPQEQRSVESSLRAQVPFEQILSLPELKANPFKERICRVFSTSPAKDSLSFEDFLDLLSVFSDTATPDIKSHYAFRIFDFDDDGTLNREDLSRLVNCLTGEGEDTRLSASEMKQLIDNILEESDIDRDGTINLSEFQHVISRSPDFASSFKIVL
Outline: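 CIB1-GST (1 uM final) and compound incubated 15 min at room temperature before adding FITC-alphaIIb peptide tracer (100 nM final). Competition for binding read by fluorescence polarization (ex 480, em 540) after another 15 min at room temperature.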
% is scaled to controls: 0 for no effect and ±100 for the full control effect.

Question: How did the “activity change, negative = inhibition” value turn out when `O=C(Nc1ccccc1Br)NC1CCN(c2ccc(C(F)(F)F)cn2)C1` (stereo unspecified) was run?
Answer: Its value is 1.17%.

Question: `CC(C)(O)/C=C/C(=O)[C@](C)(O)[C@H]1[C@H](O)C[C@@]2(C)[C@@H]3CC=C4[C@@H](C[C@H](O[C@@H]5O[C@H](CO)[C@@H](O)[C@H](O)[C@H]5O)C(=O)C4(C)C)[C@]3(C)C(=O)C[C@]12C` was tested. Which “activity change, negative = inhibition” value did it give?
Answer: The value was -0.491% [at 30.2 µM].

Question: Which “activity change, negative = inhibition” value does the source give for `COc1cc(C#N)ccc1S(=O)(=O)Nc1ccc2c(c1)cc(C)c(=O)n2C` here?
Answer: Its value is 3.84%.

Question: Which “activity change, negative = inhibition” value does the source give for `FC(F)(F)c1ccc(CNc2ccc(Cc3c[nH]c4ncc(Cl)cc34)cn2)cn1` here?
Answer: The value was -2.94% [at 57.7 µM].

Question: For `Clc1ncoc1-c1c[nH]c2ccccc12`, which “activity change, negative = inhibition” value is on record?
Answer: The value was -0.863%.

Question: `C=C1C(=O)O[C@@H]2C=C(COC(C)=O)CC/C=C(\CO)CC[C@@H]12` was tested. Which “activity change, negative = inhibition” value did it give?
Answer: The value was -0.843% [at 57.7 µM].

Question: With `C=C1CC[C@@H]2[C@](C)(CO)[C@H](O)CC[C@@]2(C)[C@@H]1CC(O)C1=CCOC1=O` (stereo partly specified) as the compound, how does the “activity change, negative = inhibition” value read?
Answer: The value was -2.21% [at 57.7 µM].

Question: `COC1=CC(=O)C=C(C)C12Oc1c(Cl)c(OC)cc(OC)c1C2=O` (stereo unspecified) was tested. Which “activity change, negative = inhibition” value did it give?
Answer: The value was -2.22% [at 57.7 µM].

Question: Which “activity change, negative = inhibition” value does the source give for `COc1cc2nc(N3CCN(C(=O)COc4c(OC)cccc4C(C)C)CC3)nc(N)c2cc1OC` here?
Answer: Its value is 6.68%.

Question: `C=C(CCC1C(C)(O)CCC2C(C)(C)C(O)CCC12C)C(O)CO` (stereo unspecified) was tested. Which “activity change, negative = inhibition” value did it give?
Answer: Its value is 2.18% [at 57.7 µM].

Question: How did the “activity change, negative = inhibition” value turn out when `Cc1cc(C)c(S(=O)(=O)n2cc(C)cc2C)c(C)c1` was run?
Answer: Its value is 6.2%.

Question: Which “activity change, negative = inhibition” value does the source give for `CN(C)N(C)C(=O)[C@@]1(Cc2ccccc2)CCCN(C(=O)[C@@H](Cc2c[nH]c3ccccc23)NC(=O)C(C)(C)N)C1` here?
Answer: The value was 5.45%.

Question: For `CCC(CC)C(=O)OC12C(OC(=O)C(C)C)C(C)C3(O)C(C=C(CO)CC4(O)C(=O)C(C)=CC43)C1C2(C)C` (stereo unspecified), which “activity change, negative = inhibition” value is on record?
Answer: Its value is 3.19% [at 57.7 µM].

Question: With `C/C=C(\C)C(=O)OC1C(C)C2(O)C(C=C(CO)CC3(O)C(=O)C(C)=CC32)C2C(C)(C)C12OC(C)=O` (stereo unspecified) as the compound, how does the “activity change, negative = inhibition” value read?
Answer: Its value is 2.32% [at 57.7 µM].

Question: Which “activity change, negative = inhibition” value does the source give for `C[C@@H](NC(=O)[C@H](O)c1cc(F)cc(F)c1)C(=O)N[C@@H]1C(=O)N(C)c2ccccc2-c2ccccc21` here?
Answer: Its value is 3.52%.

Question: With `COc1ccc(CNCc2cccc3ccccc23)cc1` as the compound, how does the “activity change, negative = inhibition” value read?
Answer: Its value is 3.27%.

Question: Which “activity change, negative = inhibition” value does the source give for `CO[C@@H]1[C@H](O)CCC2(CO2)[C@H]1[C@@]1(C)O[C@@H]1CC=C(C)C` (stereo partly specified) here?
Answer: Its value is 5.72%.

Question: Which “activity change, negative = inhibition” value does the source give for `CC(=O)O[C@H]1C[C@@](O)(C(C)C)[C@@H]2[C@@H](OC(=O)c3ccc(O)cc3)CC(C)=CC[C@@]12C` here?
Answer: Its value is -5% [at 57.7 µM].

Question: For `C[C@@H](c1ccc2nccn2c1)n1nnc2ncc(-c3cnn(C)c3)nc21`, which “activity change, negative = inhibition” value is on record?
Answer: The value was -6.02%.

Question: Which “activity change, negative = inhibition” value does the source give for `N#Cc1ccc(-c2ccc(S(=O)(=O)Nc3cccc(N)n3)cc2)cc1` here?
Answer: Its value is 7.37%.

Question: Which “activity change, negative = inhibition” value does the source give for `O=C(NCCCCCCCCNC(=O)C(Cl)Cl)C(Cl)Cl` here?
Answer: The value was 3.74%.

Question: How did the “activity change, negative = inhibition” value turn out when `CC(C)(N)c1ncc(-c2ccc(OC(F)(F)F)cc2)[nH]1` was run?
Answer: Its value is -2.07%.

Question: How did the “activity change, negative = inhibition” value turn out when `Cc1ccc(C)c(NS(=O)(=O)c2cc(C(=O)Nc3ccccc3-c3ccccc3)ccc2C)c1` was run?
Answer: Its value is -2.96%.

Question: How did the “activity change, negative = inhibition” value turn out when `CCc1ccccc1OC[C@@H](O)CN[C@H]1CCCc2ccccc21` was run?
Answer: The value was 1.43%.

Question: Which “activity change, negative = inhibition” value does the source give for `CC12CCC(OC3OC(CO)C(O)C(O)C3OC3OC(CO)C(O)C(O)C3O)CC1CCC1C2CCC2(C)/C(=C3/COC(=O)C3)CCC12O` (stereo unspecified) here?
Answer: The value was -0.898% [at 30.2 µM].

Question: How did the “activity change, negative = inhibition” value turn out when `C/C=C/C=C/C=C/C(=O)O[C@@H]1C=C(CO)C(O)(C(=O)OC)[C@@]2(C)CCCC(C)(C)C12` (stereo partly specified) was run?
Answer: Its value is -0.819% [at 57.7 µM].

Question: With `COc1cc(C[C@H]2C(=O)OC[C@@H]2Cc2ccc(OC)c(OC)c2)ccc1O` as the compound, how does the “activity change, negative = inhibition” value read?
Answer: Its value is -5.5% [at 57.7 µM].

Question: How did the “activity change, negative = inhibition” value turn out when `O=C1C[C@]23C=CCN4CCC5c6cc7c(cc6N1[C@@]5(CC2)C43)OCO7` (stereo partly specified) was run?
Answer: Its value is -4.67% [at 57.7 µM].

Question: How did the “activity change, negative = inhibition” value turn out when `C=C1CC[C@@H]2[C@](C)(CO)[C@H](O)CC[C@@]2(C)[C@@H]1C/C=C1/C(=O)OCC1OC(=O)/C(=C/CO)C(O)C[C@@H]1C(=C)CC[C@@H]2[C@](C)(CO)[C@H](O)CC[C@]21C` (stereo partly specified) was run?
Answer: The value was 2.76% [at 30.2 µM].

Question: `CC1(CO)CC(O)[C@]2(C(=O)O)CCC34CC3(C=CC3[C@]5(C)C(CC[C@]34C)C(C)(CO)[C@@H](O)[C@H](O)[C@@H]5O)C2C1` (stereo partly specified) was tested. Which “activity change, negative = inhibition” value did it give?
Answer: Its value is 1.18% [at 57.7 µM].

Question: For `CCN(CC)CCCS(=O)(=O)N[C@H](CCc1ccccc1)c1nc(Cc2ccc(Br)cc2)no1`, which “activity change, negative = inhibition” value is on record?
Answer: The value was -6.59%.

Question: With `CC#C[C@@H](CC(=O)O)c1ccc(OCc2cccc(-c3ccc(C(F)(F)F)cc3)c2)cc1` as the compound, how does the “activity change, negative = inhibition” value read?
Answer: Its value is 7.32%.

Question: `CC(=O)O[C@H]1[C@H](O)C[C@@]2(C)C(CC[C@]3(C)C2CC=C2C4CC(C)(C)CC[C@]4(C(=O)O)CC[C@]23C)C1(C)C` (stereo partly specified) was tested. Which “activity change, negative = inhibition” value did it give?
Answer: The value was -3.12% [at 57.7 µM].

Question: How did the “activity change, negative = inhibition” value turn out when `O=S(=O)(c1ccccc1)N(CC(F)(F)F)c1ccc(C(O)(C(F)(F)F)C(F)(F)F)cc1` was run?
Answer: Its value is 0.0393%.

Question: `CC/C(C)=C/C(=O)OC1C(OC2(C)CCC3C(C4C(C)CCC42)C3(C)C)OC(C)C(O)C1O` (stereo unspecified) was tested. Which “activity change, negative = inhibition” value did it give?
Answer: Its value is -10.4% [at 57.7 µM].

Question: With `COc1ccc(S(=O)(=O)n2cnc3cc(C)c(C)cc32)cc1` as the compound, how does the “activity change, negative = inhibition” value read?
Answer: Its value is -2.76%.

From PubChem BioAssay (NCATS)
